This is a sample that favours compounds with a hit; in the whole collection about 21% have one here.
Pf growth 96h = inhibits malaria parasite growth, 96 h; P. falciparum luciferase reporter growth, 96 h; AID 504834; Potency, µM (doses to about 28.7 µM), without a hit: top-dose activity change, negative = inhibition, usual class: inhibitors; actives 6.9% (n = 320,000); note: potency is the fitted concentration of half-maximal effect; % is set by controls: 0 for no effect and ±100 for the full control effect
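P. falciparum expressing integrated firefly luciferase grown in erythrocytes (2% hematocrit, 0.05% parasitemia final) with compounds for 96 hours at 37 C, 5% CO2. Growth inhibition read as loss of luminescence after adding luciferase detection reagent.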
Sm TGR block = S. mansoni TGR enzyme inhibition; purified TGR, DTNB reduction, TNB absorbance 405 nm; Potency, µM (top dose mostly 114 µM), for the others: at the top dose activity change, negative = inhibition, hits mostly inhibitors; AID 485364; actives 3% (n = 360,000); Q962Y6; note: potency is the fitted concentration of half-maximal effect; % is set by controls: 0 for no effect and ±100 for the full control effect; nearly all actives have a fitted effect of over 60% in size
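First, TGR (20 nM dispensed) and NADPH were mixed with compound. Second, a 15 min room-temperature incubation followed. Third, further NADPH and then DTNB were added to start the reaction. Finally, TNB absorbance was monitored kinetically.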
Pf growth 48h = P. falciparum growth inhibition at 48 hours (one generation); Potency, µM (doses to about 28.7 µM), for inactives: at the top dose activity change, negative = inhibition, usual class: inhibitors; P. falciparum luciferase growth in erythrocytes, 48 h; actives 5.9% (n = 310,000); note: potency is the fitted concentration of half-maximal effect; % is set by controls: 0 for no effect and ±100 for the full control effect
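A one-generation exposure of luciferase-tagged malaria parasites in RPMI 1640/Albumax erythrocyte culture, 37 C and 5% CO2. Inhibition is inferred from decreased luminescence after adding detection reagent.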
NS1 function inh = inhibitors of influenza NS1 protein function; Potency, µM (doses to about 46.1 µM), for the others: top-dose activity, positive = more growth; actives 0.4% (n = 270,000); AID 2326; calls by dose curve; note: potency is the fitted concentration of half-maximal effect; actives are rising curves; nearly all actives have a fitted effect of over 50% in size
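Recovery from NS1-induced slow growth read by OD600 in budding yeast switched to galactose assay medium (pH 6.0, -URA) at 1:100 dilution. Compound 23 nl per well; the matching strain lacking NS1 serves as control.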
Cycloheximide cs = affects cycloheximide protein synthesis inhibition readout, counter-screen; actives 12% (n = 300,000); cell reporter, cycloheximide protein synthesis inhibition counterscreen; max response, %; AID 2314; in the data active = max response mostly above about 13%, no sharp cut-off; inactive = mostly below about 14%; note: read at 38.3 µM for the half of the compounds with a filed dose; 0% is about no effect
Shiga toxin inh = blocks Shiga toxin action in Vero cells; Vero cells, Shiga toxin protein synthesis inhibition reporter; inhibition, % at 38.7 µM; actives 9.2% (n = 290,000); AID 2315; in the data active = inhibition mostly above about 28%, no sharp cut-off; inactive = mostly below about 43%; note: 0% is about no effect
* marks the source's active call; other numbers are inactive results; i = inactive; ? = inconclusive; . = not tested or not shown; [ ] = dose if it differs, or a comment. Unless noted, calls come from the whole dose curve; as a rule, active = well fitted curve in the direction sought with a large enough effect; inconclusive = small, poorly fitted or top-dose-only effect, or another doubt; inactive = no such curve, though single readings can be large; an effect the other way counts as inactive or inconclusive.

SMILES | Pf growth 96h | Sm TGR block | Pf growth 48h | NS1 function inh | Cycloheximide cs | Shiga toxin inh
CCCCCCNc1nc(NCc2ccco2)nc(OCC)n1 | . | 2% | -10% | -97% | 17 | 25
CC(C)(C)c1ccc(OCc2ccc(C(=O)NN)o2)cc1 | 80% | 9% | 39% | 3% | 71* | 116*
COc1cccc(CN2CC(C(=O)N3CCOCC3)CCC2=O)c1 (configuration not stated) | 9% | 9% | -6% | -12% | 46* | 66*
O=C(CN1CCOCC1)Nc1nc(-c2ccc3c(c2)CCN3S(=O)(=O)c2ccccc2)cs1 | . | 0% | 2.1µM* | 12% | 8 | -15
Nc1c(C(=O)c2cccs2)oc2ccccc12 | 39% | 0% | 37% | -88% | 26* | 99*
Cc1[nH]c2ccccc2c1/C=C/c1nc2ccccc2c(=O)n1-c1cccc([N+](=O)[O-])c1 | 3.7µM* | 6% | 2.1µM* | 15% | -1 | -13
CCOC(=O)c1c(NC(=O)c2nc(SCC)ncc2Cl)sc(C(C)=O)c1C | . | -2% | . | . | . | .
Cc1cc(C)n(-c2nc3ccccc3c(=O)n2OCC(=O)OCc2ccccc2)n1 | ? | -9% | 1.5µM* | -86% | 15* | 36
COc1cc(-c2nc(SCC(=O)Nc3ccc(C)cc3)c(-c3ccc(F)cc3)[nH]2)cc(OC)c1OC | . | -3% | . | . | . | .
Fc1ccccc1OCc1nc(-c2ccc(-n3cccc3)cc2)no1 | . | 0% | . | . | . | .
Cc1cc2c(cc1C)NC(CC(=O)Nc1cccc(C)c1C)C(=O)N2 (configuration not stated) | . | 7% | . | . | . | .
O=C(Nc1ccc(Br)cc1)C1CCCN(S(=O)(=O)c2ccc(Br)s2)C1 (configuration not stated) | . | 3% | . | . | . | .
CN(C)C1(CNC(=O)c2ccc(NS(=O)(=O)c3ccc(Cl)c(Cl)c3)cc2)CCCCC1 | 13µM* | -18% | 12µM* | . | . | .
CCOc1ccc(C(=O)Nc2nnc(SCC(=O)NCC3CCCO3)s2)cc1 (configuration not stated) | 29% | 1% | -18% | 2% | 38* | 48
O=C(NNC1=C(C(=O)C(F)(F)F)CCC1)c1cccc(Cl)c1 | . | ? | 8% | -148% | 28* | 85*
CCOC(=O)c1ccc(NC(=S)N2CCCC2c2ccc(OC)c(OC)c2)cc1 (configuration not stated) | ? | 2% | ? | . | -3 | 3
O=C(c1cccc(F)c1)N1CCC2(CC1)NCCc1[nH]cnc12 | 18% | -21% | 0% | 0% | 1 | 10
COc1ccc2c(/C=N/NS(=O)(=O)c3ccc(C)cc3)c[nH]c2c1 | 6% | 14µM* | 0% | -2% | 9 | -1
CCCNC(=O)c1ccccc1N1CCN(CCCCN2C(=O)C3CCCCN3C2=O)CC1 (configuration not stated) | 10µM* | -2% | -9% | 14% | -2 | .
O=C(CCS(=O)(=O)c1cc(Br)cc2c1N(C(=O)C1CC1)CC2)N1CCN(c2ccccn2)CC1 | -9% | -16% | ? | -7% | 10 | -33
O=C(NCCCN1CCOCC1)c1cc2c([nH]c3ccccc32)c(-c2cccc(Br)c2)n1 | 3.3µM* | -7% | 2.3µM* | -1% | -1 | -3
Cc1ccc(SCC(=O)Nc2ccc(N3CCOCC3)cc2)cc1 | 19% | . | 8% | 1% | -1 | -1
CCc1ccc(NC(=O)Cn2c(=O)n(CCCCC(=O)NCCc3ccccc3)c(=O)c3ccccc32)cc1 | . | 3% | . | . | . | .
CCc1ccc(-c2cc(C)no2)cc1S(=O)(=O)Nc1cc(C)on1 | ? | 3% | 11% | -24% | -3 | 14
CCOC(=O)N1CC=C2C(C#N)=C(N)C(C#N)(C#N)[C@H](c3ccc(OCC)c(OCC)c3)[C@H]2C1 | 8% | -31% | 5.2µM* | 5% | 1 | 23
SMILES | Pf growth 96h | Sm TGR block | Pf growth 48h | NS1 function inh | Cycloheximide cs | Shiga toxin inh
COc1ccc(S(=O)(=O)NCCSCc2ccc(Cl)cc2)cc1NC(C)=O | 13% | -7% | -42% | . | . | .
CCN1C(=O)[C@H]2[C@@H](c3ccc(SC4CCCCC4)cc3)N3CCCC[C@@]3(C(=O)OC)[C@H]2C1=O | ? | -17% | ? | . | . | .
COc1ccc2oc(=O)c(C(=O)Nc3ccccc3O)cc2c1 | 60% | -3% | 59% | -8% | 36* | 46
COc1ccc(C(=O)Nc2ccc(N3CCOCC3)cc2)cc1S(=O)(=O)NC1CCCC1 | -11% | 5% | -7% | -9% | -1 | -3
CCCc1cc2c(=O)c(-c3ccc4c(c3)OCCO4)c(C)oc2cc1OS(C)(=O)=O | ? | 8% | ? | 23% | 3 | 24
CCOc1cc(CNC(C)C(O)c2ccccc2)cc(Cl)c1OCC (configuration not stated) | ? | -10% | 1.5µM* | 6% | -2 | 2
CC12CN3CCN(CC(C3)/C1=N\NC(=O)Nc1cccc(Cl)c1)C2 | ? | 1% | 27% | . | 26* | 50
Cc1ccc(S(=O)(=O)Nc2cccc(C(=O)NCc3cccnc3)c2)cc1F | 7% | 20% | 3% | . | . | .
O=C1c2ccccc2NC(c2cccc(Cl)c2)N1N=C1CCCCCC1 (configuration not stated) | ? | 11% | ? | -5% | 37* | 52
Cc1[nH]c2ccccc2c1C(=O)CCl | 10µM* | 2µM* | ? | 7% | -1 | -1
COc1ccc(OC)c(S(=O)(=O)N/N=C\c2c[nH]c3ccccc23)c1 | -16% | -1% | 3% | -1% | 7 | 15
Cc1ccc(C2=N/C(=C/c3cccs3)C(=O)N2Nc2ccccc2)cc1 | . | -1% | ? | 2% | 9 | 22
Cc1cccc(NC(=O)Nc2cccs2)c1C | . | -10% | . | . | . | .
O=C(CC(C(=O)O)c1cccc(Cl)c1)c1ccccc1 (configuration not stated) | 25% | 5% | -6% | -1% | 1 | -3
CCCCc1cc(=O)oc2cc(C)cc(OCC(=O)NCc3ccccn3)c12 | 2.6µM* | -11% | 2.9µM* | -1% | -4 | 6
O=C(CSc1ccccc1)NCCCc1ccccc1 | 15µM* | 11% | 6% | . | 9 | 11
CC[C@H](C)[C@@H]1NC(=O)[C@H](Cc2ccc(O)cc2)NC(=O)[C@@H](N)CSSC[C@@H](C(=O)N2CCC[C@H]2C(=O)N[C@@H](CC(C)C)C(=O)NCC(N)=O)NC(=O)[C@H](CC(N)=O)NC(=O)[C@H](CCC(N)=O)NC1=O | . | . | . | . | -6 | 8
CC(=O)N=c1c(C#N)cc2c(=O)n3cccc(C)c3nc2n1CCCOC(C)C | 10µM* | -3% | ? | 2% | 1 | -4
O=C(c1cnccn1)N1CCCC(N2CCN(c3cccc(Cl)c3)CC2)C1 (configuration not stated) | 36% | 89µM* | -3% | 7% | 10 | -16
O=C(CN1C(=O)NC2(CCOc3ccccc32)C1=O)Nc1cccc(Cl)c1 (configuration not stated) | 23% | -5% | -3% | . | 1 | -19
CC(C)[N+](C)(C)CC(O)COc1cccc2ccccc12 (configuration not stated) | 24% | . | 6µM* | . | . | .
Cc1cccc(N2CCN(C(=O)c3ccc(Cl)c(S(=O)(=O)N4CCc5ccccc5C4)c3)CC2)c1C | ? | -2% | -1% | ? | -1 | -12
CN(C(=O)CSc1ccc(S(=O)(=O)N2CCCCC2)cn1)c1ccccc1 | 12µM* | -15% | ? | . | . | .
C=CCn1c(SCC(=O)Nc2nncs2)nnc1-c1ccco1 | 2% | -18% | 48% | -1% | -2 | -10
CC(CCn1cccn1)NC(=O)CCc1nnc(C2CCCCC2)o1 (configuration not stated) | 14% | 8% | -10% | -2% | -3 | -13

Screens: PubChem BioAssay, National Center for Advancing Translational Sciences (NCATS)
